The supplement of paper PMC6555819

Test system: VDR:RXRa (NR concentration 270 nM, RXRa partner concentration 90 nM)
Assay: PBM binding z-score (relative to random genomic background probes); higher = stronger binding; sequences stand for … in GC…GCGATTGACAGCGTAGAATGAAGG
Protocol: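 Protein-binding microarray (Agilent 4x180K custom design, double-stranded 60-nt probes: 5' GC cap, 34-nt variable region, 24-nt constant primer region; full probe sequence given). Purified or IVT nuclear receptor:RXRα heterodimers (3:1 NR:RXRα, mostly 270:90 nM) or homodimers were incubated for 1 h in PBS with 2% milk and no ligand, then detected with Alexa488 antibodies. Fluorescence from o1-orientation probes (~5 replicates averaged) was converted to z-scores against 500 random hg19 background probes. Variable regions are seed direct-repeat (DR0–DR5) sites, all their single-nucleotide variants and half-site ablations.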

Row | Sequence | PBM binding z-score
1 | CAAACTAGGTCAAAGGTCAAAGGCGAGCCAACCA | 6.82
2 | CTCGAAAGGTCTGTTGAGGTGAGTATACGGATAA | 0.221
3 | CAAACTAGGTCAAATGTCAAAGTCGAGCCAACCA | 3.1
4 | TCGAGTAGGTTACCAATGGGGTATTCAGCTTTCT | 0.0284
5 | ACAGACAGGTGAGTTAAGGTAACTCAGCTGGACG | -0.161
6 | TATCCTAGGTCATTGGGCCAGTATAGTACGCATC | 3.04
7 | ACTATTAGTTGAGACGAGGGCAACCGCTAGGTTG | 0.628
8 | AGAACGAGGGCACGCTGATTTGATAGCAGAGTAG | 0.858
9 | CCGTCTGGGGCAGAAAGGTTACCATACCATCCGG | 0.809
10 | GCTGCTAGGTCAGGTTGTTCAGCTAACGGGTACG | 0.65
11 | CCTCGGAGGACAACAGGAGGTGAGAGCTGCCAGA | -0.342
12 | TCTTGTAGATCAAAAGAGGTTAAGAAAGTGCGCT | 1.72
13 | ACAGACAGGTGATGAAGTTAACTCAGGCTATCAT | 0.117
14 | CTACTAAGGTGAACAAGGTCGTTGATTACTATTC | 6.38
15 | CGTCCAAGGTCAATGCTAGGTCTGTGAAAGCATT | 3.76
16 | ATATGTAGGTTACAACCGGGTCATTCAGGCTATG | 4.56
17 | CGAACTAGGTTAGAACAGGACAGTGAAGGATGAT | -0.215
18 | AGAATCAGGTTATTAAGATCAGGGAATTGCGGTC | 1.08
19 | ATCGAAAGGTCGATGTGAGTATAGAGAAAGGGAA | 1.97
20 | CGTCCACGGTCAGCAGGTCAGTGAAAGCGACGTG | 0.107

Row | Sequence | PBM binding z-score
21 | GCGACGGGGGCAAAGCAGGTTACCATAAGGTTGG | 3.84
22 | TAGCCTAGGTCAGATCGGTCCAGTATACGCTATA | 2.18
23 | CCTCGGAGGAAAGAAGGTCAGAGCTGTCCGCTTT | 1.09
24 | CGTCAAAGTTCAAGGTGACGTAACAGAAAGCAGC | 3.91
25 | ATCTCTAGGTAAAATTTCAGTGAATCCCGAGGAT | 0.166
26 | CCAGACAGGTGAAAGGAAACTCAGTCTGGTACGC | -0.116
27 | ACAAGCAGGCCAAGGGTCACTCAAGATTAGTCCG | 2.94
28 | TATACAGGGTCACAGGCCAGAGTACGAATGTCGA | 4.92
29 | AGTCTAAGTTCAGGACGAGGTAACGTAAAGCACG | 2.58
30 | CGACCGAGGGCATGAGTTGATAGCAAATGCCGAT | 1.3
31 | TATACAGGGTCAAAGGCCAGAATACGAATGTCGA | 4.62
32 | CGTCCAAGGTCAAAGTTCAGTGAAGAGATGACGG | 5.84
33 | TCTCTGAGGACACGAAAGGTCAGAGCTCGACATC | 3.54
34 | CGAACTAGGTCATCAAGGACAGTGAATACATTGA | 5.54
35 | ACTCGGAGGACAAAGGTCTGAGCTACGCCAGTGA | -0.29
36 | CGACCAAGGTCAGCAGGTCAGTGAAAGCGACGTG | 3.67
37 | TAGCCTAGGTCATGCGAGCCAGTATAGTGTCGGC | 1.92
38 | ATTCGGAGGACAAAGGTCAGAGCTACGCCAGTGA | 3.4
39 | GCTTACGGGTTAAAGGTTATAGCATGAATAGAAT | 3.18
40 | ATCTCTAGGGAAAAGTTCAGTGAATCCCGAGGAT | 0.557
